These results are taken from PubChem BioAssay.

Usually inhibition stands for the share of the control response that was lost under treatment.

The source made the active and inactive calls. The rule behind the calls is not given here.

For the experiment, the target named is Pantothenate synthetase (Mycobacterium tuberculosis (strain ATCC 25618 / H37Rv)) (UniProt P9WIL5). Description: Recombinant Mtb pantothenate synthetase (PanC) inhibitors, coupled enzyme, confirmatory (AID 375).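 Note: 0% = full reaction with vehicle and 100% = no enzyme background.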 The settings on record: coupled enzyme assay; at 10 µM, active compounds read high.
Sequence of Pantothenate synthetase (Mycobacterium tuberculosis (strain ATCC 25618 / H37Rv)) (P9WIL5 whole entry, looked up): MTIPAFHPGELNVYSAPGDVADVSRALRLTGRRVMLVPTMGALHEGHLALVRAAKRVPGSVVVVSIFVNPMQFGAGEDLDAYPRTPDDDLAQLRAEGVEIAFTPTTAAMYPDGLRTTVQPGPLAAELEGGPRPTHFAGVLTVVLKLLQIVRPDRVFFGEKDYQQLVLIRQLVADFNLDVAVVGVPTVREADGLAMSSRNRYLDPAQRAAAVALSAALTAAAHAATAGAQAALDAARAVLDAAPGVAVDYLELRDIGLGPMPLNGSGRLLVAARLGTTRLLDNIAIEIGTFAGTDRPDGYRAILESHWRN
Regarding `COc1ccc(CNC(=O)c2cc(-c3ccc(OC)c(OC)c3)on2)cc1`, the inhibition is 3% (inactive).
Under `CC(C)c1ccc(-c2nc(N3CCOCC3)[nH]c(=O)c2C#N)cc1` stands 7% (inactive).
With `Cc1cn([C@H]2C=C[C@@H](CO)O2)c(=O)[nH]c1=O`, the inhibition is 0% (inactive).
As for `COc1ccc(OC)c(NC(=O)CS(=O)(=O)c2ccccc2)c1`, the inhibition is 0% (inactive).
Turning to `CCn1c(SCC(=O)NCc2ccco2)nc2c(c1=O)SC(C)C2` (configuration not stated), the inhibition was 8% (inactive).
In the case of `CN1CCc2c(sc3c2c(=O)n(-c2ccccc2)c2nnc(SCc4ccccc4)n32)C1`, the inhibition was 4% (inactive).
`O=C(NCc1ccco1)c1cc2n(n1)C(C(F)(F)F)CC(c1ccc(F)cc1)N2` (configuration not stated): the inhibition was 9% (inactive).
Regarding `O=C1N2c3ccccc3CCc3cccc(c32)C1(O)C(F)(F)F` (configuration not stated), the inhibition is 0% (inactive).
The figure for `CCCCCC1NC(=O)NC1CCCCCC(=O)O` (configuration not stated) is 0% (inactive); for `Cc1nn(-c2ccccc2)c(Cl)c1C1C(C#N)=C(N)OC2=C1C(=O)CC(C)(C)C2` (configuration not stated) it is 0% (inactive); for `Cc1cc(Br)c(S(=O)(=O)n2nnc3ccccc32)cc1C` it is 2% (inactive).
Turning to `Cc1nccn1CCCN1C(=O)OC2(CCCCC2)C1(C)O` (configuration not stated), the inhibition is 0% (inactive).
As to `O=c1c(F)cn(C2CCCO2)c(=O)n1Cc1c(F)cccc1Cl` (configuration not stated), the inhibition was 0% (inactive).
In the case of `Cc1ccc(-c2csc3nnc(SCC(=O)NCc4ccco4)n23)cc1`, the inhibition was 2% (inactive).
Consider `O=c1c2c3c(sc2nc2sc(C4CC4)nn12)CCCC3`, for which the inhibition was 0% (inactive).
As for `NC(=O)C1CCN(C(=O)c2cc3n(n2)C(C(F)(F)F)CC(c2ccco2)N3)CC1` (configuration not stated), the inhibition is 0% (inactive).
Regarding `O=C(CSc1ccccc1C(=O)NCCCN1CCCC1=O)NCc1ccco1`, the inhibition was 5% (inactive).
